ATXN2 expr inh – Primary qHTS for Inhibitors of ATXN expression; AID 1745845, 2022; 0.72% of 360,000 active; Potency, µM (doses to about 57 µM), for inactives: at the top dose activity change, negative = inhibition, usual class: inhibitors; HEK-293 ATXN2-luciferase reporter, luminescence, 24 h; note: potency is the fitted concentration of half-maximal effect; % is set by controls: 0 for no effect and ±100 for the full control effect; nearly all actives have a fitted effect of over 55% in size
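ATXN2-luciferase reporter cells (luciferase flanked by upstream and downstream ATXN2 gene portions) were treated 24 h at 37 °C with compounds at up to 57 uM. SteadyGlo luminescence gave expression; GF-AFC fluorescence gave viability.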
Giardia killer – Small Molecules that selectively kill Giardia lamblia: qHTS | AID 540267, 2011 | Giardia lamblia trophozoite viability | activity change, % at 7.66 µM, hits read low | 0.15% of 340,000 active; in the data active = activity change below about -80%; inconclusive = between about -30% and that limit;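 note: parasites exposed to compound for two days anaerobically before the ATP read; % is set by controls: 0 for no effect and ±100 for the full control effect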
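Anaerobic 48 hrs incubation at 37 deg C of 100 trophozoites/well with test compounds; ATPLite 1-Step luminescence, 15-30 min RT, reports cellular ATP as viability.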
uPA surface inh – qHTS for Inhibitors of Cell Surface uPA Generation | cell surface uPA generation assay, qHTS | Potency, µM (highest dose often 38.3 µM), for inactives: at the top dose activity change, negative = inhibition, hits mostly inhibitors | 0.31% of 330,000 active; active = well fitted inhibition curve with a large enough effect; inconclusive = small, poorly fitted or top-dose-only effect; inactive = no such curve, though single readings can be large or run the other way; tested in mouse RAW 264.7 cells; note: potency is the fitted concentration of half-maximal effect; % is set by controls: 0 for no effect and ±100 for the full control effect; nearly all actives have a fitted effect of over 55% in size
TGFb SMAD3 inh – qHTS for Inhibitors of TGF-b | HepG2 CAGA-GFP TGF-b/SMAD3 reporter, GFP fluorescence, 18 h; TGF-beta stimulated, 500 pg/mL final | Potency, µM (titrated, usually from 46.1 µM), inactives show at the highest dose activity, negative = inhibition, actives largely listed as inhibitors | 1.2% of 410,000 active | AID 588855, 2011; note: potency is the fitted concentration of half-maximal effect; % is set by controls: 0 for no effect and ±100 for the full control effect; nearly all actives have a fitted effect of over 65% in size
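HEPG2 CAGA-GFP, 1000 cells/well; 2 h settle, 37 C; cpd via pin tool; TGF-b 500 pg/mL final; 18 h, 37 C; GFP imaging ex488/em500-530; %Activity normalised to -TGF-b and +DMSO controls; CRC fit, curve class.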
HepG2 viability – qHTS for Inhibitors of TGF-b: Cytotox Counterscreen; HepG2 CAGA-GFP viability, ATP luminescence, 18 h; Potency, µM (series often up to 46.1 µM), inactives show at the highest dose activity change, negative = cytotoxicity, hits mostly cytotoxic; 0.76% of 410,000 active; note: potency is the fitted concentration of half-maximal effect
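CellTiter-Glo luminescence gave cytotoxicity after 18 hours at 37 degrees C. The cells were HepG2 CAGA-GFP in 1% FBS DMEM, stimulated with 500 pg/mL TGF-beta after compound addition. %Activity was normalised to no-cell wells (complete cell-killing) and DMSO (no toxicity), and curves were fitted and classified.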
ATXN viability – Viability Counterscreen for Primary qHTS for Inhibitors of ATXN expression; Potency, µM (top dose mostly 56.7 µM), usual class: cytotoxic; AID 651635, 2014; 0.49% of 400,000 active; S2 cells (HEK-293 line with an ATXN2-luciferase reporter) viability, CellTiter-Fluor protease fluorescence, 24 h; note: potency is the fitted concentration of half-maximal effect; nearly all actives have a fitted effect of over 40% in size
* marks the source's active call; other numbers are inactive results; i = inactive; u = inconclusive; x = no result given. An excerpt weighted towards active compounds, which were near 2.6% of everything screened. Unless noted, calls come from the whole dose curve; as a rule, active = well fitted curve in the direction sought with a large enough effect; inconclusive = small, poorly fitted or top-dose-only effect, or another doubt; inactive = no such curve, though single readings can be large; an effect the other way counts as inactive or inconclusive.

SMILES	ATXN2 expr inh	Giardia killer	uPA surface inh	TGFb SMAD3 inh	HepG2 viability	ATXN viability
COc1ccc2nc3sc(C(=O)N4CCN(C)CC4)cc3cc2c1	8%	2	3%	-4%	8.9µM*	i
CN(C)c1ccc2nc3c(=O)[nH]c(=O)nc-3n(CC(O)C(O)C(O)CO)c2c1 (stereo not given)	x	-3	6%	34%	-20%	13µM*
C=C1C=C(C(F)F)n2ncc(C(=O)N3CCc4ccccc4C3)c2N1	x	x	x	9%	20%	x
COc1ccccc1OCCn1c(C(C)Oc2ccccc2)nc2ccccc21 (stereo not given)	-32%	x	x	11µM*	-46%	i
CCC1(C2CCN(Cc3ccccc3Cl)CC2)NC(=O)N(CC2COc3ccccc3O2)C1=O (stereo not given)	x	x	x	x	x	i
Oc1cc(-c2nc(-c3ccccc3)[nH]c2-c2ccncc2)ccc1Cl	-9%	x	x	x	x	x
FC(F)(F)c1ccccc1Cc1c(C2CCCCC2)nc2ccc(Cl)cn12	u	x	x	u	-31%	18µM*
CCC(=O)c1ccc2c(c1)N(CCCN(C)C)c1ccccc1S2	u	8	u	u	16µM*	u
Cn1cccc1/C=C1\SC(=Nc2cccc(O)c2)NC1=O	x	-8	u	u	-12%	16µM*
CC1(C)CCC2=C(O1)c1ccccc1C(=O)C2=O	27µM*	x	x	3.2µM*	4µM*	x
O=[N+]([O-])c1nn(-c2ccccc2)[n+]([O-])c1N1CCN(c2ccccc2)CC1	-22%	-81*	5%	12%	2%	i
CCOc1ccc(/C=C/c2c([N+](=O)[O-])c(=O)n(C)c(=O)n2C)cc1	-17%	25	-19%	5%	-1%	i
Cc1ccccc1OCc1ccc(-c2nc(C#N)c(NCc3cccnc3)o2)o1	32µM*	x	x	u	-36%	u
Cc1cc(N/N=C/c2cccc(Cl)c2)nc(-n2nc(C)cc2C)n1	u	-4	2%	-21%	-41%	u
Cc1cccc(-n2c(SCC(=O)Nc3ccc(C)c(C)c3)nc3n[nH]c(C)c3c2=N)c1	x	x	x	u	-26%	x
CCOC(=O)c1[nH]c(C)c(CCC(=O)N2CCN(c3cc(Cl)ccc3C)CC2)c1C	-8%	x	x	11µM*	-27%	u
COC(=O)c1c(OCc2ccccn2)cc(=O)n2c1CCN(Cc1cccc(C(F)(F)F)c1)CC2	x	x	x	x	x	i
O=C(NNC(=S)Nc1ccc(Cl)cc1)c1ccccc1OC(F)F	u	-12	-5%	14µM*	-59%	i
CSc1ncccc1C(=O)NCC1Cc2cc(-c3cnccn3)cc(Cl)c2O1 (stereo not given)	x	x	x	x	x	i
O=C(N/N=C/c1c(O)ccc2ccccc12)c1ccc(Br)o1	2.8µM*	0	-4%	0%	-58%	x
Fc1ccc(CCNc2ncnc3nc[nH]c23)cc1	x	22	x	33%	-20%	x
O=[N+]([O-])c1c(Nc2ccccc2O)cc(Cl)c2nonc12	13µM*	13	-8%	4µM*	10µM*	13µM*
O=C(O)c1cccc(N/N=C/c2cccs2)c1	10µM*	7	-3%	6%	3%	u
O=C1c2ccccc2S(=O)(=O)N1Cc1nc2ccccc2s1	4µM*	-6	-5%	-6%	-5%	i
O=[N+]([O-])c1ccc(-c2ccc(/C=N/Nc3nc(N4CCCC4)nc(N4CCCC4)n3)o2)cc1	0%	-6	3%	34%	-3%	i
SMILES	ATXN2 expr inh	Giardia killer	uPA surface inh	TGFb SMAD3 inh	HepG2 viability	ATXN viability
N=c1c2c(-c3ccccc3)c(-c3ccccc3)n(Cc3ccco3)c2ncn1CCCn1ccnc1	-26%	23	-10%	u	-80%	u
Cc1cccc(NC(=O)c2c(Br)sc3c2CCCC3)c1	7%	x	x	u	-35%	i
CN(CC(=O)Nc1cccc(F)c1)C(=O)c1ccc(C2SCCS2)cc1	-37%	15	-24%	u	-12%	i
O=c1c2ccccc2sn1-c1ccc(Cl)c(S(=O)(=O)N2CCOCC2)c1	x	-6	x	u	-35%	x
COCC1CCCN(Cc2ccc3c(c2)CN(C(=O)c2cn4ccc(C)cc4n2)CCO3)C1 (stereo not given)	x	x	x	x	x	i
COCCCNc1ncnc2sc(C(=O)N3CCOCC3)c(C)c12	x	x	x	x	x	i
COc1cccc(/C=N/NC(=O)c2[nH]c(C)c(C(=O)N/N=C/c3cccc(OC)c3O)c2C)c1O	14µM*	-16	-6%	u	-46%	i
CC(C)(C)c1ccc(C(=O)NCCCN2CCN(CCCNC(=O)c3ccc(C(C)(C)C)cc3)CC2)cc1	u	-1	-17%	u	-105%	28µM*
Cc1c(C(=O)N2CC3CCC2C3)sc2ncnc(NCCc3ccccn3)c12 (stereo not given)	x	x	x	x	x	i
CCOc1cc2ncc(C#N)c(Nc3ccc(F)c(Cl)c3)c2cc1NC(=O)C=CCN(C)C	22µM*	x	x	x	x	x
Cc1ccc(-c2csc(NC(=O)c3ccc(-c4ccccc4)cc3)n2)o1	-12%	18	-29%	13µM*	-32%	u
COc1cccc2nccc(/C=C/c3ccc(N(C)C)cc3)c12	x	x	x	18%	-23%	x
O=C1Cc2cc(Cl)ccc2N1	0%	x	x	x	x	i
Cc1c(C2(c3cc(C(C)C)c(O)c(Br)c3C)OS(=O)(=O)c3ccccc32)cc(C(C)C)c(O)c1Br	x	x	x	-26%	-8%	x
CC1(COc2ccc3c(c2)ncn3-c2ccc3cccc(N4CCC(N)CC4)c3n2)COC1	12µM*	x	x	x	x	x
Cc1ccc(C)c2c1CCC(=Cc1ccccc1[N+](=O)[O-])C2=O	x	x	x	-14%	-16%	i
c1ccc(C2=NNC(=NC3CC3)SC2)cc1	u	-9	-20%	4%	7.1µM*	i
O=C(/C(N=Nc1cccc(C(F)(F)F)c1)=C(/O)c1cccs1)C(F)(F)F	u	2	3%	13µM*	-41%	u
COC(C/C=C/C(=O)COCc1ccccc1)OC	1%	16	7.1µM*	u	-56%	u
